# Like-named read-outs stand apart in the source and are kept apart here.
# Experiments:
# Parameters in all cases: species or system human, MV4-11 + K-562 + COLO205 + SK-N-BE2 + OVCAR-8
# ATM = settings: read-out: apparent Kd, n = 1
# BMPR1B = settings: read-out: apparent Kd; compound concentrations:100 nM and 1000 nM (sheet 'Samples'); n = 1
# DDR1 = settings: read-out: apparent Kd; compound concentrations:100 nM and 1000 nM (sheet 'Samples'); n = 1
# IRAK3 = settings: read-out: apparent Kd; compound concentrations:100 nM and 1000 nM (sheet 'Samples'); n = 1
# MAPK10 = settings: read-out: apparent Kd; compound concentrations:100 nM and 1000 nM (sheet 'Samples'); n = 1
# MAPK11 = settings: read-out: apparent Kd; compound concentrations:100 nM and 1000 nM (sheet 'Samples'); n = 1
# MAPK14 = settings: read-out: apparent Kd, n = 1
# MAPK8 = settings: read-out: apparent Kd; compound concentrations:100 nM and 1000 nM (sheet 'Samples'); n = 1
# MAPK9 = settings: read-out: apparent Kd; compound concentrations:100 nM and 1000 nM (sheet 'Samples'); n = 1
# MAPKAPK2 = settings: read-out: apparent Kd; compound concentrations:100 nM and 1000 nM (sheet 'Samples'); n = 1
# PIK3CD = settings: read-out: apparent Kd; compound concentrations:100 nM and 1000 nM (sheet 'Samples'); n = 1
# PRKAG1 = settings: read-out: apparent Kd; compound concentrations:100 nM and 1000 nM (sheet 'Samples'); n = 1
# FECH = settings: read-out: apparent Kd; compound concentrations: 100 nM and 1000 nM (sheet 'Samples'), CATDS: 0.190744919400651; n = 1
# PIK3CA = settings: read-out: apparent Kd; compound concentrations: 100 nM and 1000 nM (sheet 'Samples'), CATDS: 0.27121911823644002; n = 1
# PLK1 = settings: read-out: apparent Kd; compound concentrations: 100 nM and 1000 nM (sheet 'Samples'), CATDS: 0.15646266136602699; n = 1
# PRKACG = settings: read-out: apparent Kd; compound concentrations: 100 nM and 1000 nM (sheet 'Samples'), CATDS: 0.152371623335085; n = 1
# FLT4 = settings: read-out: apparent Kd; compound concentrations: 100 nM and 1000 nM (sheet 'Samples'), CATDS: 0.192292703568538; n = 1
# RIPK2 = settings: read-out: apparent Kd; compound concentrations: 100 nM and 1000 nM (sheet 'Samples'), CATDS: 0.39426216370123801; n = 1
# STK10 = settings: read-out: apparent Kd; compound concentrations: 100 nM and 1000 nM (sheet 'Samples'), CATDS: 0.17094041462039; n = 1
# AKT2 = settings: read-out: apparent Kd; compound concentrations: 100 nM and 1000 nM (sheet 'Samples'), CATDS: 0.183770633421974; n = 1
# CSNK1D = settings: read-out: apparent Kd; compound concentrations: 100 nM and 1000 nM (sheet 'Samples'), CATDS: 0.20295054988008099; n = 1
# DYNC1LI1 = settings: read-out: apparent Kd; compound concentrations: 100 nM and 1000 nM (sheet 'Samples'), CATDS: 0.215188969129953; n = 1
# NQO1 = settings: read-out: apparent Kd; compound concentrations: 100 nM and 1000 nM (sheet 'Samples'), CATDS: 0.18936127019719301; n = 1
# CHEK1 = settings: read-out: apparent Kd; compound concentrations:100 nM and 1000 nM (sheet 'Samples'); n = 1
# GRK6 = settings: read-out: apparent Kd; compound concentrations:100 nM and 1000 nM (sheet 'Samples'); n = 1
# PDGFRB = settings: read-out: apparent Kd; compound concentrations:100 nM and 1000 nM (sheet 'Samples'); n = 1
# RET = settings: read-out: apparent Kd; compound concentrations:100 nM and 1000 nM (sheet 'Samples'); n = 1
# RPS6KA6 = settings: read-out: apparent Kd; compound concentrations:100 nM and 1000 nM (sheet 'Samples'); n = 1
# [1] = compound concentrations:100 nM and 1000 nM (sheet 'Samples')
compound,measurement,setting,value
CCn1c(=O)c(Oc2ccc(F)cc2F)cc2cnc(NC3CCOCC3)nc21 [RO4367438-000],potency estimated from few doses,ATM; [1],238 nM
same,potency estimated from few doses,BMPR1B,867 nM
same,potency estimated from few doses,DDR1,1510 nM
same,potency estimated from few doses,IRAK3,1240 nM
same,potency estimated from few doses,MAPK10,45.1 nM
same,potency estimated from few doses,MAPK11,89.8 nM
same,potency estimated from few doses,MAPK14; [1],2.49 nM
same,potency estimated from few doses,MAPK8,153 nM
same,potency estimated from few doses,MAPK9,46.5 nM
same,potency estimated from few doses,MAPKAPK2,8.81 nM
same,potency estimated from few doses,PIK3CD,13.5 nM
same,potency estimated from few doses,PRKAG1,128 nM
COc1cccc(COc2cc(-n3cnc4ccccc43)sc2C(N)=O)c1 [GW804482X],potency estimated from few doses,"ATM; compound concentrations: 100 nM and 1000 nM (sheet 'Samples'), CATDS: 0.32091008376932201",210 nM
same,potency estimated from few doses,FECH,558 nM
same,potency estimated from few doses,PIK3CA,277 nM
same,potency estimated from few doses,PLK1,938 nM
same,potency estimated from few doses,PRKACG,1020 nM
CCS(=O)(=O)c1ccc(OC)c(Nc2nccc(N(C)c3ccc4c(C)n[nH]c4c3)n2)c1.Cl [GW654652C],potency estimated from few doses,"ATM; compound concentrations: 100 nM and 1000 nM (sheet 'Samples'), CATDS: 0.41438416433349501",228 nM
same,potency estimated from few doses,FLT4,1430 nM
same,potency estimated from few doses,RIPK2,249 nM
same,potency estimated from few doses,STK10,2280 nM
CSc1nccc(-c2c(-c3ccc(F)cc3)ncn2CCCN2CCOCC2)n1.Cl [SB-217146-A],potency estimated from few doses,AKT2,2140 nM
same,potency estimated from few doses,CSNK1D,1740 nM
same,potency estimated from few doses,DYNC1LI1,1560 nM
same,potency estimated from few doses,"MAPK14; compound concentrations: 100 nM and 1000 nM (sheet 'Samples'), CATDS: 0.21262407645477699",1590 nM
same,potency estimated from few doses,NQO1,2010 nM
COc1cc(Nc2cnc(C#N)c(O[C@H](C)CN(C)C)n2)ncc1-c1cnn(C)c1 [CCT244747],potency estimated from few doses,ATM; [1],179 nM
same,potency estimated from few doses,CHEK1,39.7 nM
same,potency estimated from few doses,GRK6,1230 nM
same,potency estimated from few doses,PDGFRB,1490 nM
same,potency estimated from few doses,RET,112 nM
same,potency estimated from few doses,RPS6KA6,460 nM
